POLH inh – inhibitors of human DNA polymerase eta | recombinant Pol eta, fluorescent DNA replication assay | Potency, µM (series often up to 114 µM), for the others: at the top dose activity change, negative = inhibition, actives largely listed as inhibitors | actives 1.2% (n = 390,000); note: potency is the fitted concentration of half-maximal effect; % is set by controls: 0 for no effect and ±100 for the full control effect
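Fluorescent replication assay: 50 nM final substrate added after a 15 min room-temperature compound preincubation with 10 nM enzyme. Signal taken at 0 min and again at 10 min.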
PI5P4Ka inh – PI5P4K alpha (human) kinase inhibition | P48426 | PI5P4Kalpha enzyme, ADP-Glo luminescence, 60 min; hits give low values | max response, % | actives 1.2% (n = 330,000) | AID 652105; active = max response of -50% or lower; inconclusive = between -30% and -50%; inactive = -30% or higher; note: value at the top dose of about 77 µM; % is set by controls: 0 for no effect and ±100 for the full control effect
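ADP-Glo luminescence end-point after a 60 min room-temperature kinase reaction. PI5P4Kalpha and substrate in HEPES pH 7.4 buffer with EGTA, 0.1% CHAPS and 5% DMSO; ATP at 5 microM final.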
Pol beta inh – DNA polymerase beta (human) inhibition | actives 1.3% (n = 340,000) | Potency, µM (series often up to 114 µM), for the others: at the top dose activity change, negative = inhibition, actives largely listed as inhibitors | Pol beta primer extension/strand displacement, fluorescence kinetic | P06746; note: potency is the fitted concentration of half-maximal effect; % is set by controls: 0 for no effect and ±100 for the full control effect
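Pol beta (10 nM) was preincubated with compound for 15 min at room temperature. The reaction was then started with 50 nM substrate and read immediately and after a further 10 min at room temperature.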
POLK inh – inhibitors of human DNA polymerase kappa; purified Pol kappa, fluorescent DNA synthesis assay, 10 min; Potency, µM (titrated, usually from 107 µM), without a hit: at the highest dose activity, negative = inhibition, most hits filed as inhibitors; actives 0.53% (n = 400,000); note: potency is the fitted concentration of half-maximal effect; % is set by controls: 0 for no effect and ±100 for the full control effect
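50 nM final substrate added after 15 min RT preincubation of 10 nM Pol kappa with compound; fluorescence read at 0 and 10 min.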
WRN helicase inh – WRN helicase (human) inhibition | Q14191 | WRN helicase unwinding, fluorescent forked duplex, kinetic | Potency, µM (doses to about 114 µM), without a hit: top-dose activity change, negative = inhibition, most hits filed as inhibitors | actives 0.46% (n = 360,000); note: potency is the fitted concentration of half-maximal effect; % is set by controls: 0 for no effect and ±100 for the full control effect; nearly all actives have a fitted effect of over 55% in size
Target sequence (Q14191 whole entry, looked up): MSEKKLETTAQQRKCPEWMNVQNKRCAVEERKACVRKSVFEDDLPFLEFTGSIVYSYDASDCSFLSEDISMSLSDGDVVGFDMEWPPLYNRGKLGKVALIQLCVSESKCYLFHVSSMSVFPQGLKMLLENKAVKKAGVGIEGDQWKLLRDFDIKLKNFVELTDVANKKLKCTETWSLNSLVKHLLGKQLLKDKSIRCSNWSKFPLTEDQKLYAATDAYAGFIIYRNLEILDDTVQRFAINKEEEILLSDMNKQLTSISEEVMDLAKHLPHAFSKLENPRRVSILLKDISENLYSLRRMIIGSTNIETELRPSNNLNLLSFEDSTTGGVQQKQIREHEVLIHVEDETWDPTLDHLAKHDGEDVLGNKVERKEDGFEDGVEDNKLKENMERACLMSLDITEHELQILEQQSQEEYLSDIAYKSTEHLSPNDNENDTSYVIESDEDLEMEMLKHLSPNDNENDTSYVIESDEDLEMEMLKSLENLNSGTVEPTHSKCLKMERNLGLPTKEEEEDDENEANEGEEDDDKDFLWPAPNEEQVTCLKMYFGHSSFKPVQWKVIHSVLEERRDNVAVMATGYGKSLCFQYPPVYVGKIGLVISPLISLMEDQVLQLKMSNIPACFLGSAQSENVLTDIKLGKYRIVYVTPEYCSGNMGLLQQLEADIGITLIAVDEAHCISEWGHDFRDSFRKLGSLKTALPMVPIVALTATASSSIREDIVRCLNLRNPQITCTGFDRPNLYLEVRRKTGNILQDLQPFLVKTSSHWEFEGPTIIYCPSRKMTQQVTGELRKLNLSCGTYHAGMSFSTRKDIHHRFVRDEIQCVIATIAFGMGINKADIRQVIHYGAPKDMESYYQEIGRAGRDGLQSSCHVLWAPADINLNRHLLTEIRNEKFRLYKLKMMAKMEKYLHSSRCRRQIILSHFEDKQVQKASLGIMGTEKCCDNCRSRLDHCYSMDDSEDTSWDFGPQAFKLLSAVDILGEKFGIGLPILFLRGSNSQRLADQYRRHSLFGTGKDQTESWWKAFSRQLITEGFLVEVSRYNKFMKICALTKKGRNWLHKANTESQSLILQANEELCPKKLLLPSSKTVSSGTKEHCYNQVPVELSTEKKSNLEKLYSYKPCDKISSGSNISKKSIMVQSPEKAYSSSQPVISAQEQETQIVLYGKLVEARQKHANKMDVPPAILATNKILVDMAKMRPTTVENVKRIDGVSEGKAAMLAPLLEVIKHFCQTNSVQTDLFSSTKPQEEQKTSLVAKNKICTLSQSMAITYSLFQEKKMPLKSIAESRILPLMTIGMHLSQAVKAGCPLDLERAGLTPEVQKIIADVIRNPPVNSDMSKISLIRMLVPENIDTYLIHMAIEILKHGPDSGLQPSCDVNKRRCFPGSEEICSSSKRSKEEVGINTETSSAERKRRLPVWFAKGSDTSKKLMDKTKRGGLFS
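WRN at 20 nM final preincubated with compound 15 min at room temperature; reaction started with 100 nM fluorophore/quencher forked duplex oligonucleotide and 2 mM ATP final. Unwinding followed kinetically by red fluorescence (ex 525, em 598 nm).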
POLI inh – DNA polymerase iota (human) inhibition; Q9UNA4; Pol iota fluorescent replication assay, 10 min; Potency, µM (titrated, usually from 115 µM), without a hit: at the highest dose activity, negative = inhibition, most hits filed as inhibitors; actives 1% (n = 390,000); AID 588590; note: potency is the fitted concentration of half-maximal effect
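Pol iota at 10 nM preincubated 15 min with compounds at room temperature; reaction started with fluorescent substrate, 50 nM final. Fluorescence read kinetically at 0 and 10 min; buffer-only wells as negative control.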
* = called active by the depositor; [ ] = remark or other dose. Only some compounds are listed: those with a hit (about 2.8% of all), similar ones and a draw of the others. Unless noted, calls come from the whole dose curve; as a rule, active = well fitted curve in the direction sought with a large enough effect; inconclusive = small, poorly fitted or top-dose-only effect, or another doubt; inactive = no such curve, though single readings can be large; an effect the other way counts as inactive or inconclusive.

For Cc1ccc2oc(-c3cccc(NC(=S)NC(=O)/C=C/c4ccco4)c3)nc2c1 the results were POLH inh 12.6µM*, PI5P4Ka inh -27.2, Pol beta inh 44.7µM*, POLK inh inconclusive, WRN helicase inh inconclusive and POLI inh inconclusive.
For CCOc1ccccc1NC(=O)c1ccc2c(c1)CCCN2S(C)(=O)=O the results were POLH inh 2.6%, Pol beta inh 43.4%, POLK inh 4.0% and POLI inh -2.0%.
Screening Cc1ccc(-c2nc(-c3cc4cccc(OCc5cccc(F)c5)c4oc3=O)no2)cc1 returned POLH inh 35.5µM*, Pol beta inh 35.5µM*, POLK inh -25.6% and POLI inh -7.9%.
Cc1ccc(S(=O)(=O)N2CC=C(c3c(C)n(C)c4ccccc34)CC2)cc1 was read as POLH inh -17.9%, PI5P4Ka inh -2.9, Pol beta inh -3.0%, POLK inh -6.0%, WRN helicase inh 79.4µM* and POLI inh -9.4%.
`Cc1ccccc1NC(=O)CCS(=O)(=O)c1ccc(Br)s1` gave POLH inh inconclusive, PI5P4Ka inh -17.5, Pol beta inh 35.5µM*, POLK inh inconclusive, WRN helicase inh -21.1% and POLI inh inconclusive.
For CN(Cc1nc2ccccc2c(=O)[nH]1)C(=O)c1cc(-c2ccc(Br)cc2)nc2ccccc12 the results were POLH inh -16.0%, PI5P4Ka inh -4.7, POLK inh -22.6%, WRN helicase inh -6.0% and POLI inh 0.9%.
Screening Cc1ccc(NS(=O)(=O)c2ccc(C(=O)Nc3nncs3)cc2)cc1 returned POLH inh -10.9%, PI5P4Ka inh -17.3, POLK inh -1.6%, WRN helicase inh -0.4% and POLI inh inconclusive.
Screening Fc1cccc2sc(Nc3nnc(-c4ccco4)o3)nc12 returned POLH inh inconclusive, PI5P4Ka inh -19.4, Pol beta inh 17.8µM*, POLK inh -27.9%, WRN helicase inh inconclusive and POLI inh inconclusive.
For CCOC(=O)c1c(C)sc(-c2c(-c3cccc(Cl)c3)[nH]c3c2c(=O)n(C)c(=O)n3C)c1O the results were Pol beta inh -4.6%, POLK inh -20.8% and POLI inh 79.4µM*.
For CCCn1c(=O)c2sccc2n2c(CCCC(=O)NCc3ccccc3)nnc12 the results were POLH inh -11.4%, Pol beta inh 31.2%, POLK inh -13.6% and POLI inh 20.2%.
`O=C(O)C1CCNCC1` gave POLH inh -0.1%[57.1 µM], Pol beta inh 0.1%[57.1 µM], POLK inh 4.0%[60.1 µM] and POLI inh -6.9%[58.9 µM].
Screening O=C(C#Cc1ccccc1)c1ccccc1 returned POLH inh -4.5%, PI5P4Ka inh 9.3 and WRN helicase inh 44.7µM*.
Screening CC[C@]12c3[nH]c4cc(-c5ccco5)ccc4c3CCN1C(=O)[C@@H](CC(=O)NCC13CC4CC(CC(C4)C1)C3)C[C@@H]2C(=O)N1CCN(C(=O)c2ccco2)CC1 returned POLH inh -13.4%, PI5P4Ka inh -51.4*, POLK inh -25.6%, WRN helicase inh 4.3%[11.6 µM] and POLI inh 28.2µM*.
Screening CCCN1C(=O)/C(=C\C=C2/Sc3ccccc3N2CC)SC1=S returned Pol beta inh -2.9%.
`O=C(COC(=O)c1ccc(S(=O)(=O)NCc2ccco2)cc1)NCCC1=CCCCC1` gave POLH inh inconclusive, PI5P4Ka inh -19.1, Pol beta inh 44.7µM*, POLK inh inconclusive, WRN helicase inh -7.1% and POLI inh inconclusive.
`CC1=NN(c2ccccc2)C(=O)/C1=C/C=C/c1ccc(N(C)C)cc1` gave POLH inh -2.7%, PI5P4Ka inh -28.7, Pol beta inh 1.5%, POLK inh 13.6%, WRN helicase inh -9.0% and POLI inh -3.9%.
O=c1ccc2ccc(O[C@@H]3O[C@H](CO)[C@@H](O)[C@H](O)[C@H]3O)c(O)c2o1 was read as POLH inh -8.0%, PI5P4Ka inh -7.4, POLK inh 7.8%, WRN helicase inh 4.7% and POLI inh -18.6%.
`CC1Cc2ccccc2N1S(=O)(=O)c1cccc(C(=O)N2CC(=O)Nc3ccccc32)c1` (stereo unspecified) gave POLH inh -13.8%, PI5P4Ka inh -7.1, Pol beta inh 39.8µM*, POLK inh -14.2%, WRN helicase inh -5.4% and POLI inh 10.7%.
O=C(c1ccco1)N1CCc2ccccc21 was read as POLH inh 2.4%, PI5P4Ka inh 2.8, Pol beta inh 1.1%, POLK inh -0.4%, WRN helicase inh -4.5% and POLI inh 18.0%.
`O=C(N/N=C/c1ccc(OC(F)F)cc1)c1ccc(Br)cc1` gave POLH inh -14.1%, PI5P4Ka inh -0.7, Pol beta inh 79.4µM*, POLK inh -3.2%, WRN helicase inh -6.2% and POLI inh -13.8%.
CC1CN(S(=O)(=O)c2cccc(C(=O)OC(C)C(=O)NC3CCCCC3C)c2)CC(C)O1 (stereo unspecified) was read as POLH inh -10.8%, PI5P4Ka inh inconclusive, Pol beta inh 6.4%, POLK inh -19.5%, WRN helicase inh -24.3% and POLI inh inconclusive.
O=C(COC(=O)c1ccc(NS(=O)(=O)c2cccs2)cc1)NCc1ccco1 was read as POLH inh 3.98µM*, PI5P4Ka inh -71.5*, Pol beta inh inconclusive, POLK inh 31.6µM*, WRN helicase inh 44.7µM* and POLI inh 8.91µM*.
`COc1ccc(-c2c[n+]3c4n2CCCCC4=C(c2ccc(Br)cc2)C3)cc1` gave POLH inh 1.4%, Pol beta inh 25.1µM*, POLK inh -2.2%, WRN helicase inh -14.5% and POLI inh inconclusive.
Screening COC(=O)c1nc(NC(=O)C(C)(C)C)n[nH]1 returned POLH inh 1.8%, Pol beta inh 0.8%, POLK inh -8.2%, WRN helicase inh 10.3% and POLI inh 79.4µM*.
`CN(Cc1ccccc1)C(=O)c1cccc(NC(=O)Cc2ccc(NC(=O)C3CCCN(C(=O)C4CCCC4)C3)cc2)c1` (stereo unspecified) gave POLH inh -4.9%, PI5P4Ka inh 0.5, POLK inh 0.4%, WRN helicase inh -1.4% and POLI inh 23.0%.
For CN(C)c1ccc(/C=C/c2ccnc3ccccc23)cc1N the results were POLK inh -16.4% and POLI inh 79.4µM*.
